hcDAF-12 act: activators of H. contortus DAF-12 nuclear receptor | 1.4% of 370,000 active | HEK293 hcDAF-12 lit1-tk-luc reporter, luminescence; 0% DMSO, 100% Δ7-dafachronic acid | AID 652067 | activation, % at 6.8 µM;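 active = activation above the mean of all tested compounds plus 3 SD, cut at about 5.5% in these data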
DAX1 inh-1: inhibits human nuclear receptor DAX1. P51843. HEK293 Gal4-DAX1 luciferase reporter, luminescence. inhibition, % at 6.75 µM. 0.99% of 340,000 active. AID 504766;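 active = inhibition above the mean over all tested compounds plus 3 SD, cut at about 4.2% in these data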;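 also: inhibition shows as a rise in luminescence from relieved DAX1 repression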
hgDAF-12 ag: agonists of H. glycines DAF-12 nuclear receptor; HEK293 GAL4-hgDAF12 UAS-luciferase reporter, agonist luminescence; normalized to butyrate control; activation, % at 6.8 µM; 1.8% of 370,000 active;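 active = activation above a cutoff set at the mean of all screened compounds plus 3 SD, cut at about 10% in these data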
ssDAF-12 act: activators of S. stercoralis DAF-12 nuclear receptor | HEK293 ssDAF-12/GRIP1 lit1-tk-luc reporter, luminescence; % of 3 µM dafachronic acid response | activation, % at 6.8 µM | 1% of 370,000 active;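 active = activation above the mean over all tested compounds plus 3 SD, cut at about 0.9% in these data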
AHR activator: activators of human aryl hydrocarbon receptor | P35869 | AHR-responsive luciferase reporter cells, luminescence | activation, % at 5 µM | 2.5% of 320,000 active | AID 2796; in the data active = activation above about 47%
Target sequence (P35869 whole entry, looked up): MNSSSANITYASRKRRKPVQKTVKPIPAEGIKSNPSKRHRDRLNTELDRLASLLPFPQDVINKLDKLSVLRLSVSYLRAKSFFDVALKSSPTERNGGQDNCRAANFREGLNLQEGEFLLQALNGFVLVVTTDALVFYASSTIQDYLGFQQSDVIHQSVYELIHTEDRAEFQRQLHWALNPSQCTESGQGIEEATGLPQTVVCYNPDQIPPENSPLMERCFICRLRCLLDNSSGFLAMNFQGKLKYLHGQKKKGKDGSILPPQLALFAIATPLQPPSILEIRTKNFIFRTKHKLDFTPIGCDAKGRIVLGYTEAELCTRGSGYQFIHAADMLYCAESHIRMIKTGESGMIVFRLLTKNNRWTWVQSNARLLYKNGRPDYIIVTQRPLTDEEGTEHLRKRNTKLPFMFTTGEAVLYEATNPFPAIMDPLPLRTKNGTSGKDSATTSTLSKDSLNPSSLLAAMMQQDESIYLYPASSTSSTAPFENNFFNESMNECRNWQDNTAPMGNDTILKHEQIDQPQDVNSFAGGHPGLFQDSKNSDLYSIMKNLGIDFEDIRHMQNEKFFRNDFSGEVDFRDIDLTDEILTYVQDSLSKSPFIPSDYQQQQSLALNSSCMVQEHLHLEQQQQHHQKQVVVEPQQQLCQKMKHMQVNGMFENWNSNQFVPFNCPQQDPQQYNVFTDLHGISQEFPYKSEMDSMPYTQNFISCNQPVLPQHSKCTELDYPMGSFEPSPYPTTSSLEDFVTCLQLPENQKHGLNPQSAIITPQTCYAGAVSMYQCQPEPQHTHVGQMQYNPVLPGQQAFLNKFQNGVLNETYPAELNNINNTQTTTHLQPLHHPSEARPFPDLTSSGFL
DAX1 inh-2: blocks DAX1 repression of SF-1 activated StAR promoter; HEK293T StAR-luciferase reporter, SF-1/DAX-1 repression relief; inhibition, % at 6.8 µM; 1.1% of 370,000 active;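 active = inhibition above the mean over all tested compounds plus 3 SD, cut at about 3.6% in these data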;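 also: higher inhibition means more luminescence from relief of DAX-1 repression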
Numbers stand for hits; n = inactive; x = no result given. Only some compounds are listed: those with a hit (about 5.7% of all), similar ones and a draw of the others.

SMILES | hcDAF-12 act | DAX1 inh-1 | hgDAF-12 ag | ssDAF-12 act | AHR activator | DAX1 inh-2
CCOCCCNC(=O)CN1C(=O)NC(Cc2c[nH]c3ccccc23)C1=O (centres undefined) | n | n | n | n | n | n
CCC(=O)Nc1nc2c(OC)ccc(OC)c2s1 | n | n | n | n | 68.5 | n
Oc1c(C=Nc2cccc3cccnc23)sc2ccccc12 | n | x | n | n | 58.1 | n
COc1ccc(CS(=O)(=O)CC2(O)CCN(C(=O)c3cccc(C(F)(F)F)c3)CC2)cc1 | n | n | n | n | n | n
Cc1cccc(N=c2oc3cc(O)ccc3cc2C(N)=O)c1 | n | n | 12 | n | n | n
COc1ccc(C=Cc2ccc3ccccc3n2)c(OC)c1 | n | n | n | n | x | n
Cc1ccc2cc(COC(=O)c3cccc([N+](=O)[O-])c3)c(=O)[nH]c2c1 | n | 4.5 | n | n | n | n
CCOc1ccccc1NC(=O)CC1Nc2ccccc2NC1=O (centres undefined) | n | n | n | n | 78 | n
Cc1nn(-c2ccccc2)c(N)c1N=Nc1cccnc1 | n | n | 12 | n | n | n
CCc1ccc(Nc2nnc(SCC(=O)Nc3cccc(S(=O)(=O)NC4=NCCCCC4)c3)s2)cc1 | n | n | 12 | n | n | n
Cc1ccc2[nH]c(C)c(/C=N/Nc3nc4ccccc4s3)c2c1 | n | n | n | n | 65.0 | n
O=C(NCc1ccc(F)cc1)C1CCCN(C(=O)NCc2ccccc2)C1 (centres undefined) | n | n | n | n | n | n
CCOc1ccc(NC(=O)c2cccc3ccccc23)cc1 | n | n | n | n | n | n
COc1cc(OC)cc(C(=O)O/N=C(\N)c2cccc(C)c2)c1 | n | n | n | n | n | n
O=C(O)C1CCCN1C(=O)c1cccc(Cl)c1 (centres undefined) | n | x | n | n | x | n
C/C(=N/NC(=O)c1ccc(C)s1)c1cccc(NC(=O)COc2ccc(Cl)cc2Cl)c1 | n | n | n | n | n | n
O=C(O)c1ccc2c(c1)C(=O)N(CCc1ccccc1)C2=O | n | n | n | n | n | n
O=C(Nc1ccc(N2C(=O)[C@@H]3[C@H](C2=O)[C@@H]2C=C[C@H]3C2)c(Cl)c1)c1ccccn1 | n | x | 12 | n | x | x
O=C(N/N=C/c1cc(Br)ccc1O)c1cccc(N2CCCC2=O)c1 | n | n | n | n | n | n
Cc1ccc2nc(SCC(=O)NC3CCCc4ccccc43)[nH]c2c1 (centres undefined) | n | n | n | n | 59 | n
C=CCn1c(SCc2nc3ccccc3c(=O)[nH]2)nc2ccccc2c1=O | n | n | n | n | 60 | n
Cc1cc(NC(=O)CN2CCN(c3ccccc3O)CC2)no1 | n | n | n | 1.1 | n | n
COC(=O)Nc1ccc(S(=O)(=O)N2CCCC(C(=O)NC3CCS(=O)(=O)C3)C2)cc1 (centres undefined) | n | n | n | n | n | n
Cc1cc(=O)oc2c1c(C)nn2-c1ccc(Br)cc1 | n | n | n | n | 67.1 | n
Clc1ccc(OCCOCCNCc2ccccc2)cc1Cl | n | n | n | n | n | n
SMILES | hcDAF-12 act | DAX1 inh-1 | hgDAF-12 ag | ssDAF-12 act | AHR activator | DAX1 inh-2
Cc1ccc(S(=O)(=O)Nc2cc(C(C(=O)OC(C)C)C(=O)C(F)(F)F)c(O)c3ccccc23)c(C)c1 (centres undefined) | n | n | n | n | 48 | n
O=C(NN=Cc1ccccc1O)c1cccc([N+](=O)[O-])c1 | n | n | n | n | x | n
Cc1nnc(NC(=O)c2ccc(Br)cc2)s1 | n | n | n | n | n | n
Cc1ccccc1NC(=O)/C=C/c1ccc([N+](=O)[O-])s1 | x | n | x | x | 49.5 | x
Cc1cccc(N(C(=O)CNC(=O)c2ccco2)C(C(=O)NC2CCCC2)c2ccncc2)c1C (centres undefined) | n | n | n | n | n | n
NC(=O)c1c(NC(=O)c2ccc([N+](=O)[O-])o2)sc2c1CCCC2 | n | n | n | 2.0 | n | n
C/C(=N/O)c1no[n+]([O-])c1/C(C)=N\O | n | 7.2 | n | n | n | n
CC(C)c1ccc(S(=O)(=O)N2CCN(C(=O)C3CCCCC3)CC2)cc1 | 5.8 | n | n | n | n | n
CC1=NN(C(=O)c2ccncc2)C(=O)C1N=Nc1ccc2ccccc2c1 (centres undefined) | n | n | n | n | x | n
CCCc1cc(=O)[nH]c(SCc2nc3ccccc3s2)n1 | 6.0 | n | n | n | n | n
COc1cc(OC)cc(C(=O)N[C@H](C(=O)OCC(=O)N2CCc3ccccc32)C(C)C)c1 | n | n | n | n | n | n
O=C(COC(=O)[C@H](Cc1c[nH]c2ccccc12)NC(=O)c1ccc(Cl)cc1)Nc1ccc2c(c1)OCO2 | n | n | 11.4 | n | n | n
CC(=O)Nc1ccc(NC(=O)C(C)OC(=O)CC2CCCCC2)cc1 (centres undefined) | n | n | n | n | n | n
C[C@H](O)[C@@H]1C(=O)N2CCc3c([nH]c4cccc(-c5ccccc5)c34)[C@@H]2C[C@@H]1N(C)C(=O)c1ccco1 | n | x | n | n | x | n
COc1ccccc1NC(=O)CCCn1c(=S)[nH]c2ccccc2c1=O | n | n | n | n | 48 | n
CCOC(=O)c1csc(-c2ccc(OC)c(OC)c2)n1 | n | n | n | n | n | n
COc1cccc(/C=C2\SC(=S)N(N3C(=O)CCCC3=O)C2=O)c1 | n | 5.7 | n | n | n | n
O=C(O)c1ccc(N=NN2CCCCCC2)cc1 | n | n | 10.6 | n | n | n
Cc1cccc(NC(=S)NC(=O)C2CC2)c1 | x | n | x | x | n | x
COc1ccc(-c2cc(C(=O)NN)[nH]n2)cc1 | n | n | n | n | n | n
Cc1cc(-c2nnc3n2N=C(c2ccc(-c4ccccc4)cc2)CS3)n[nH]1 | n | n | n | n | n | n
CC(=O)NC1C(=O)N(C)c2ccc(Br)cc21 (centres undefined) | n | n | n | n | n | n
O=C1NC[C@@H](CCCCN2C[C@H](Cc3ccc(O)cc3)N(Cc3ccccc3)C(=O)C2=O)N(CCC2CCCCC2)C1=O | n | x | n | n | x | n
O=C(CNC(=O)c1ccc(Cl)cc1Cl)OCCOc1ccccc1 | n | n | n | n | n | 3.9
CCOc1ccccc1NC(=O)CC1Nc2cc(C)c(C)cc2NC1=O (centres undefined) | n | n | n | n | n | n
CCN(CC)c1ccc(/C=N/NC(=O)OC(C)(C)C)cc1 | n | 4.9 | n | n | n | n
COc1cc(C)c(CN2CCN(CC(=O)Nc3ccccc3C(=O)NC3CC3)CC2)cc1OC | n | n | n | n | n | n
CC1(c2ccccc2)CC(C)(C)N2C(=O)Cc3cccc1c32 (centres undefined) | n | n | n | n | n | n
COc1cccc(C(=O)N/N=c2/oc3ccccc3cc2C(N)=O)c1 | n | n | n | n | n | n

High-throughput results: PubChem BioAssay, The Scripps Research Institute Molecular Screening Center
